Measured values published in PubChem BioAssay (NCATS).
Results filed as inconclusive are left out. Values without a mark were called inactive. Calls of active or inactive are those of the source. Calls come from the whole dose curve; as a rule, active = well fitted curve in the direction sought with a large enough effect; inconclusive = small, poorly fitted or top-dose-only effect, or another doubt; inactive = no such curve, though single readings can be large; an effect the other way counts as inactive or inconclusive.

Columns and labels:
[1] = Viability qHTS for spleen associated tyrosine kinase inhibitor (SYKi) drug resistant MV4-11 cells (AID 1963824); settings: SYKi-resistant MV4-11 viability, CellTiter-Glo, 72 h; series mostly up to 45 µM; note: potency is the fitted concentration of half-maximal effect; nearly all actives have a fitted effect of over 35% in size
Method in brief: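 CellTiter-Glo luminescence, read 10 min after reagent addition, reports viability after a 72 hr compound exposure. Cells are an MV4-11 line made resistant to SYK inhibition, seeded at 500 per well onto compound-containing plates.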

[2] = Quantitative highthroughput screen to assess conditional lethalithy of NOMO1 cells grown in RPMI1640 with untreated serum (RPMI+s) (AID 1963876); settings: NOMO1 AML cells in RPMI+serum, CellTiter-Glo viability, 48 h; series mostly up to 45.8 µM; note: nearly all actives have a fitted effect of over 35% in size; note: potency is the fitted concentration of half-maximal effect;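 for Viability: 100% = DMSO wells and 0% = empty wells without cells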
Method in brief: (§1)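 Each medium arm—HPLM with 10% dialyzed FBS, or RPMI1640 with 5 mM glucose and 10% untreated or dialyzed FBS—was screened against an 11-point, 3-fold compound titration for 48 h at 37 °C, with CellTiter-Glo luminescence as endpoint.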

[3] = Quantitative highthroughput screen to assess conditional lethalithy of NOMO1 cells grown in RPMI1640 with dialyzed fetal bovine serum (RPMI+ds) (AID 1963877); settings: NOMO1 in RPMI+dialyzed FBS viability, ATP luminescence, 48 h; series mostly up to 45.8 µM; note: nearly all actives have a fitted effect of over 30% in size; note: potency is the fitted concentration of half-maximal effect;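 for Viability: 100% = DMSO control wells and 0% = empty wells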
Method in brief: as §1

[4] = Quantitative highthroughput screen to assess conditional lethalithy of NOMO1 cells grown in Human Plasma-Like Medium with dialyzed fetal bovine serum (HPLM+ds) (AID 1963878); settings: NOMO1 AML cells in HPLM+ds, CellTiter-Glo viability, 48 h; series mostly up to 45.8 µM; note: nearly all actives have a fitted effect of over 35% in size; note: potency is the fitted concentration of half-maximal effect;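 for Viability: 100% = DMSO wells and 0% = empty wells on each plate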
Method in brief: as §1

[5] = Quantitative highthroughput screen to assess conditional lethalithy of P12 Ichikawa cells grown in Human Plasma-Like Medium with dialyzed fetal bovine serum (HPLM+ds) (AID 1963879); settings: ATP luminescence, 48 h; Potency: viability; series mostly up to 45.8 µM; note: nearly all actives have a fitted effect of over 35% in size; note: potency is the fitted concentration of half-maximal effect
Method in brief: as §1

[6] = Quantitative highthroughput screen to assess conditional lethalithy of P12 Ichikawa cells grown in RPMI1640 with dialyzed fetal bovine serum (RPMI+ds) (AID 1963880); settings: ATP luminescence, 48 h; Potency: P12-Ichikawa viability; series mostly up to 45.8 µM; note: nearly all actives have a fitted effect of over 35% in size; note: potency is the fitted concentration of half-maximal effect;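 for Viability: 100% = DMSO wells and 0% = empty wells on each plate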
Method in brief: as §1

[7] = Quantitative highthroughput screen to assess conditional lethalithy of P12 Ichikawa cells grown in RPMI1640 with untreated serum (RPMI+s) (AID 1963881); settings: ATP luminescence, 48 h; Potency: viability; series mostly up to 45.8 µM; note: nearly all actives have a fitted effect of over 35% in size; note: potency is the fitted concentration of half-maximal effect;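 for Viability: 100% = DMSO wells and 0% = empty wells without cells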
Method in brief: as §1

[8] = Quantitative highthroughput screen to assess conditional lethalithy of SEM cells grown in RPMI1640 with unreated serum (RPMI+s) (AID 1963883); settings: SEM B-ALL cells, CellTiter-Glo viability, 48 h; series mostly up to 45.8 µM; note: nearly all actives have a fitted effect of over 35% in size; note: potency is the fitted concentration of half-maximal effect;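 for Viability: 100% = DMSO wells and 0% = empty wells without cells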
Method in brief: as §1

[9] = Cellular viability qHTS for adrenocortical cancer (ACC) cell line SW-13 (AID 1963989); settings: SW-13 ACC cells viability, CellTiter-Glo, 48 h; activity (max response): active compounds read low;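 note: cells grown in serum-free medium with ITS supplement; % is set by controls: 0 for no effect and ±100 for the full control effect; nearly all actives have a fitted effect of over 65% in size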
Method in brief: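 SW-13 cells in ITS-supplemented serum-free DMEM were plated overnight, then exposed for 48 h at 37C to compound titrations (up to 46 uM final). Viability was read by CellTiter-Glo luminescence; four-parameter logistic fits gave IC50 and efficacy.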

[10] = Cellular viability qHTS for adrenocortical cancer (ACC) cell line NCI-H295R (AID 1963990); settings: CellTiter-Glo ATP luminescence, 48 h; series mostly up to 46.1 µM; note: nearly all actives have a fitted effect of over 60% in size; note: potency is the fitted concentration of half-maximal effect
Method in brief: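 Luminescent ATP read-out (CellTiter-Glo, 20 min RT) after 48 h drug exposure of NCI-H295R cells; a titration up to 46 uM final. Data normalized to doxorubicin (100% inhibition) and DMSO (0%); 4-parameter fit gives IC50, max response.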

[11] = Quantitative highthroughput screen to assess conditional lethalithy of SEM cells grown in Human Plasma-Like Medium with dialyzed fetal bovine serum (HPLM+ds) (AID 1963882); settings: SEM B-ALL cells in HPLM+ds, CellTiter-Glo viability, 48 h; series mostly up to 45.8 µM; note: nearly all actives have a fitted effect of over 35% in size; note: potency is the fitted concentration of half-maximal effect
Method in brief: as §1

[12] = Quantitative highthroughput screen to assess conditional lethalithy of SEM cells grown in RPMI1640 with dialyzed fetal bovine serum (RPMI+ds) (AID 1963884); settings: SEM B-ALL cells, RPMI+dialyzed FBS, CellTiter-Glo viability, 48 h; series mostly up to 45.8 µM; note: nearly all actives have a fitted effect of over 35% in size; note: potency is the fitted concentration of half-maximal effect;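 for Viability: 100% = DMSO control wells and 0% = empty wells without cells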
Method in brief: as §1

Row | Structure (SMILES) | Potency [1] | Potency [2] | Potency [3] | Potency [4] | Potency [5] | Potency [6] | Potency [7] | Potency [8] | activity (max response) [9] | Potency [10] | Potency [11] | Potency [12]
1 | N#CC1(c2cccc(C(=O)Nc3cc(Oc4ccc5nc(NC(=O)C6CC6)sc5n4)ccc3F)c2Cl)CC1 | 0.58 µM (active) | 3.72 µM (active) | 2.09 µM (active) | 1.32 µM (active) | 5.9 µM (active) | 2.64 µM (active) | 5.26 µM (active) | 3.72 µM (active) |  |  |  | 
2 | O=C(O)CCc1ccc(NCc2cccc(Oc3ccccc3)c2)cc1 | 16.4 µM (active) | inactive | inactive | inactive | inactive | inactive | inactive | inactive | -8.89% | inactive |  | 
3 | COc1ccc(-c2ccc3c(N4CCOCC4)nc(N4C[C@@H](C)O[C@@H](C)C4)nc3n2)cc1CO | 1.32 µM (active) | 2.96 µM (active) | 4.69 µM (active) | 1.32 µM (active) |  | 1.87 µM (active) | 1.05 µM (active) |  |  | 0.631 µM (active) | 1.48 µM (active) | 
4 | Cc1cc(NC(=O)Nc2ccc(N(C)C)cc2)c2cc(F)cc(F)c2n1 | 10.2 µM (active) | inactive | inactive | inactive | inactive |  | inactive |  | -2.18% | inactive | inactive | inactive
5 | COc1ccc(-c2cc(=O)c3c(O)cc(O)cc3o2)cc1O | 10.5 µM (active) | inactive | inactive | inactive | inactive | inactive | inactive |  | -29.6% |  |  | 
6 | NCc1ccc(OCCCc2sc(-c3ccc4c(c3)/C(=N/Nc3nc5ccccc5s3)CCC4)nc2C(=O)O)cc1 | 9.34 µM (active) | 0.0059 µM (active) | 0.0166 µM (active) | inactive | 0.0047 µM (active) | 0.0093 µM (active) | 0.0331 µM (active) |  | -8.27% | inactive |  | 0.0047 µM (active)
